Results reported in PubChem BioAssay AID1159580 (chemical genetic matrix, 2015).
The campaign covered roughly 5,500 compounds. About 2,000 (36%) were called active. Roughly 18% stayed inconclusive and do not appear here. No stated cut-off is given here; in the data, active means normalized growth mostly below about 0.91 (no sharp cut-off); inconclusive means no clear call, values can overlap the other calls; inactive means mostly above about 0.92. This is one part of the list.

Test: chemical genetic growth profiling, strain panel (AID 1159580);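 further: tested at 20 µM; growth read once vehicle control cultures reached saturation at 30 °C; 1 = growth at the plate median or of vehicle wells; lower values mean less growth of the strain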
Details: growth OD
[1] = S. cerevisiae deletion strains, locus YDL101C, strain DUN1, hits give low values
[2] = S. cerevisiae deletion strains, locus YHR030C, strain SLT2, hits give low values

Measured: normalized growth

CCCCNC(=S)N/N=C\c1cc(Cl)cc(Cl)c1O
inactive: S. cerevisiae deletion strains, locus YAR019C, strain CDC15, hits give low values 0.929 | S. cerevisiae deletion strains, locus YBL105C, strain PKC1, hits give low values 0.928 | S. cerevisiae deletion strains, locus YBR135W, strain CKS1, hits give low values 0.922 | S. cerevisiae deletion strains, locus YBR136W, strain MEC1, hits give low values 0.924 | S. cerevisiae deletion strains, locus YBR160W, strain CDC28, hits give low values 0.941 | S. cerevisiae deletion strains, locus YDL017W, strain CDC7, hits give low values 0.926 | S. cerevisiae deletion strains, locus YDL028C, strain MPS1, hits give low values 0.926 | [1] 0.97 | S. cerevisiae deletion strains, locus YDL108W, strain KIN28, hits give low values 0.922 | S. cerevisiae deletion strains, locus YDL132W, strain cdc53, hits give low values 0.917 | S. cerevisiae deletion strains, locus YDR052C, strain DBF4, hits give low values 0.941 | S. cerevisiae deletion strains, locus YDR054C, strain cdc34, hits give low values 0.914 | S. cerevisiae deletion strains, locus YDR226W, strain ADK1, hits give low values 0.924 | S. cerevisiae deletion strains, locus YFL009W, strain cdc4, hits give low values 0.913 | S. cerevisiae deletion strains, locus YFL029C, strain CAK1, hits give low values 0.936 | S. cerevisiae deletion strains, locus YFR003C, strain YPI1, hits give low values 0.918 | S. cerevisiae deletion strains, locus YFR019W, strain FAB1, hits give low values 0.785 | S. cerevisiae deletion strains, locus YFR028C, strain CDC14, hits give low values 0.924 | S. cerevisiae deletion strains, locus YHR079C, strain IRE1, hits give low values 0.601 | S. cerevisiae deletion strains, locus YIL147C, strain SLN1, hits give low values 0.923 | S. cerevisiae deletion strains, locus YJL128C, strain PBS2, hits give low values 0.897 | S. cerevisiae deletion strains, locus YJR016C, strain ILV3, hits give low values 0.922 | S. cerevisiae deletion strains, locus YKL193C, strain SDS22, hits give low values 0.916 | S. cerevisiae deletion strains, locus YMR001C, strain CDC5, hits give low values 0.913 | S. cerevisiae deletion strains, locus YMR277W, strain FCP1, hits give low values 0.905 | S. cerevisiae deletion strains, locus YNL006W, strain LST8, hits give low values 0.934 | S. cerevisiae deletion strains, locus YNL161W, strain CBK1, hits give low values 0.932 | S. cerevisiae deletion strains, locus YNL207W, strain RIO2, hits give low values 0.922 | S. cerevisiae deletion strains, locus YNL222W, strain SSU72, hits give low values 0.933 | S. cerevisiae deletion strains, locus YOL078W, strain AVO1, hits give low values 0.912 | S. cerevisiae deletion strains, locus YOL136C, strain PFK27, hits give low values 0.713 | S. cerevisiae deletion strains, locus YOR231W, strain MKK1, hits give low values 0.591 | S. cerevisiae deletion strains, locus YOR329C, strain SCD5, hits give low values 0.924 | S. cerevisiae deletion strains, locus YPL209C, strain IPL1, hits give low values 0.928 | S. cerevisiae deletion strains, locus YPR025C, strain CCL1, hits give low values 0.931 | S. cerevisiae deletion strains, locus YPR106W, strain ISR1, hits give low values 0.908 | S. cerevisiae deletion strains, locus YPR111W, strain DBF20, hits give low values 0.933 | S. cerevisiae deletion strains, strain TSCII, hits give low values 0.918
active: S. cerevisiae deletion strains, locus YDL214C, strain PRR2, hits give low values 0.65 | S. cerevisiae deletion strains, locus YDR477W, strain SNF1, hits give low values 0.513 | S. cerevisiae deletion strains, locus YER123W, strain YCK3, hits give low values 0.519 | S. cerevisiae deletion strains, locus YER133W, strain GLC7, hits give low values 0.601 | S. cerevisiae deletion strains, locus YGR040W, strain KSS1, hits give low values 0.531 | S. cerevisiae deletion strains, locus YGR052W, strain FMP48, hits give low values 0.195 | S. cerevisiae deletion strains, locus YGR092W, strain DBF2, hits give low values 0.35 | [2] 0.275 | S. cerevisiae deletion strains, locus YHR082C, strain KSP1, hits give low values 0.242 | S. cerevisiae deletion strains, locus YHR205W, strain SCH9, hits give low values 0.236 | S. cerevisiae deletion strains, locus YJL095W, strain BCK1, hits give low values 0.352 | S. cerevisiae deletion strains, locus YJL157C, strain FAR1, hits give low values 0.63 | S. cerevisiae deletion strains, locus YJR066W, strain TOR1 (second series), hits give low values 0.58 | S. cerevisiae deletion strains, locus YJR066W, strain TOR1, hits give low values 0.289 | S. cerevisiae deletion strains, locus YKL048C, strain ELM1, hits give low values 0.637 | S. cerevisiae deletion strains, locus YKL067W, strain YNK1, hits give low values 0.676 | S. cerevisiae deletion strains, locus YKL101W, strain HSL1, hits give low values 0.385 | S. cerevisiae deletion strains, locus YKL203C, strain TOR2, hits give low values 0.249 | S. cerevisiae deletion strains, locus YLR113W, strain HOG1, hits give low values 0.444 | S. cerevisiae deletion strains, locus YLR133W, strain CKI1, hits give low values 0.49 | S. cerevisiae deletion strains, locus YLR403W, strain SFP1, hits give low values 0.302 | S. cerevisiae deletion strains, locus YML070W, strain DAK1, hits give low values 0.603 | S. cerevisiae deletion strains, locus YMR205C, strain PFK2 (second series), hits give low values 0.603 | S. cerevisiae deletion strains, locus YNL020C, strain ARK1, hits give low values 0.44 | S. cerevisiae deletion strains, locus YNL183C, strain NPR1, hits give low values 0.318 | S. cerevisiae deletion strains, locus YNL307C, strain MCK1 (second series), hits give low values 0.362 | S. cerevisiae deletion strains, locus YOR061W, strain CKA2, hits give low values 0.538 | S. cerevisiae deletion strains, locus YOR119C, strain RIO1, hits give low values 0.343 | S. cerevisiae deletion strains, locus YPL031C, strain PHO85, hits give low values 0.477 | S. cerevisiae deletion strains, locus YPL153C, strain RAD53, hits give low values 0.495 | S. cerevisiae deletion strains, locus YPL204W, strain HRR25, hits give low values 0.488 | S. cerevisiae deletion strains, locus YPL256C, strain CLN2, hits give low values 0.457 | S. cerevisiae deletion strains, strain NNK1, hits give low values 0.787

COCCCNC(=S)N/N=C\c1cccc(OC)c1O
inactive: S. cerevisiae deletion strains, locus YAL013W, strain DEP1, hits give low values 0.984 | S. cerevisiae deletion strains, locus YBR229C, strain ROT2, hits give low values 1.02 | S. cerevisiae deletion strains, locus YCL061C, strain MRC1, hits give low values 0.979 | [1] 0.998 | S. cerevisiae deletion strains, locus YDL134C, strain PPH21, hits give low values 1.01 | S. cerevisiae deletion strains, locus YDR150W, strain NUM1, hits give low values 0.928 | S. cerevisiae deletion strains, locus YEL061C, strain CIN8, hits give low values 0.999 | S. cerevisiae deletion strains, locus YGR078C, strain PAC10, hits give low values 0.991 | [2] 1.01 | S. cerevisiae deletion strains, locus YHR087W, strain rtc3, hits give low values 1.01 | S. cerevisiae deletion strains, locus YJR043C, strain POL32, hits give low values 1.01 | S. cerevisiae deletion strains, locus YJR075W, strain HOC1, hits give low values 0.979 | S. cerevisiae deletion strains, locus YLR039C, strain RIC1, hits give low values 1.11 | S. cerevisiae deletion strains, locus YLR058C, strain SHM2 (second series), hits give low values 0.997 | S. cerevisiae deletion strains, locus YLR085C, strain ARP6, hits give low values 0.978 | S. cerevisiae deletion strains, locus YLR262C, strain YPT6, hits give low values 1.08 | S. cerevisiae deletion strains, locus YML094W, strain GIM5, hits give low values 0.994 | S. cerevisiae deletion strains, locus YMR219W, strain ESC1, hits give low values 0.991 | S. cerevisiae deletion strains, locus YMR263W, strain SAP30, hits give low values 0.991 | S. cerevisiae deletion strains, locus YMR307W, strain GAS1, hits give low values 0.951 | S. cerevisiae deletion strains, locus YNL153C, strain GIM3, hits give low values 0.987 | S. cerevisiae deletion strains, locus YNL298W, strain CLA4 (second series), hits give low values 1.04 | S. cerevisiae deletion strains, locus YNL322C, strain KRE1, hits give low values 0.989 | S. cerevisiae deletion strains, locus YNR030W, strain Alg12, hits give low values 0.982 | S. cerevisiae deletion strains, locus YOL006C, strain TOP1, hits give low values 0.988 | S. cerevisiae deletion strains, locus YPL055C, strain LGE1, hits give low values 0.856 | S. cerevisiae deletion strains, locus YPL241C, strain CIN2, hits give low values 0.964 | S. cerevisiae deletion strains, locus YPR135W, strain CTF4, hits give low values 0.94 | S. cerevisiae strains, strain wild type, hits give low values 1.02
